{
  "source": "PubChem BioAssay (NCATS)",
  "note": "Records with an inconclusive call do not appear. Unmarked numbers belong to inactive results. Active and inactive are the calls of the source. Calls come from the whole dose curve; as a rule, active = well fitted inhibition curve with a large enough effect; inconclusive = small, poorly fitted or top-dose-only effect; inactive = no such curve, though single readings can be large or run the other way. % is set by controls: 0 for no effect and ±100 for the full control effect; potency is the fitted concentration of half-maximal effect.",
  "data": [
    {"experiment": "P-glycoprotein substrates identified in KB-3-1 adenocarcinoma cell line, qHTS therapeutic library screen (AID 1346986); note: nearly all actives have a fitted effect of over 60% in size;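 note: potency is for cytotoxicity meaning loss of cell viability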", "details": "KB-3-1 parental cells viability, CellTiter-Glo, 72 h; series mostly up to 44.5 µM; activity change, negative = cytotoxicity: at the top concentration", "method": "The ATP-binding cassette transporters P-glycoprotein (P-gp) is known to limit brain penetration of many chemotherapy drugs. […] We used the CellTiter-Glo viability assay to test library compounds against the parental KB-3-1 human cervical adenocarcinoma cell line and the colchicine-selected sub-line KB-8-5-11 that over-expresses P-gp. KB-8-5-11 cells were also tested in the presence of a P-gp inhibitor (tariquidar) to assess reversability of transporter-mediated resistance. Of the tested compounds, a total of 90 P-gp substrates were identified including 55 newly identified P-gp substrates. Substrates were confirmed using an orthogonal killing assay against HEK-293 cells transfected with P-gp. As exemplars, we confirmed that AT7159 (cyclin-dependent kinase inhibitor); AT9283, (Janus kinase 2/3 inhibitor); ispinesib (kinesin spindle protein inhibitor); gedatolisib (PKI-587, phosphoinositide 3-kinase/mammalian target of rampamycin inhibitor); GSK-690693 (AKT inhibitor); and KW-2478 (heat shock protein 90 inhibitor) were substrates , and direct ATPase stimulation was assessed. ABCG2 was also found to confer high levels of resistance to AT9283, GSK-690693 and gedatolisib, while ispinesib, AT7519 and KW-2478 were weaker substrates.\nThe HeLa derivative cell line, KB-3-1, and its colchicine-selected, P-gp-overexpressing subline, KB-8-5-11 were maintained in DMEM with 10% FCS and Pen/Strep with glutamine at 37 degree C in 5% CO2. For KB-8-5-11 cells, colchicine was added to the medium at a concentration of 100 ng/mL. HEK-293 cells transfected with empty vector (pcDNA) or vector containing human ABCB1 (MDR-19) or ABCG2 (R-5) have been described previously (Robey, Lin, Qiu, Chan & Bates, 2011) and were maintained in EMEM supplemented with 10% FCS, Pen/Strep and glutamine with 2 mg/ml G418 to select for the expression of the transporter. Cultures were confirmed to be free of mycoplasma infection using the MycoAlert Mycoplasma Detection Kit (Lonza, Walkersville, MD). For the screen, assay medium was identical to culture medium except for KB-8-5-11 where colchicine was excluded from the medium.\nAll cell lines were plated into 1536-well plates at 500 cells/well in 5 uL media. Compounds were then pinned in dose-response using a 1536-head pin tool (Kalypsis, San Diego, CA) and plates were incubated at 37 degree C in 5% CO2 for an additional 72 h. CellTiter-Glo reagent (Promega) was dispensed into the wells, incubated for 5 min and luminescence was read on a ViewLux instrument (Perkin-Elmer). Cytotoxic compounds were defined as those that yielded a curve class of -1.1, -1.2, -2.1, -2.2, -2.3, or -2.4, a maximum response of >50% and an AC50 of < 10 uM. Cherry-picked hits from screening analysis were tested with both the KB pair of cell lines, and the pcDNA (empty vector control) and MDR-19 (P-gp overexpressing) pair were tested, in the absence and presence of tariquidar.", "values": [
      {"smiles": "O=C(Nc1ccc(S(=O)(=O)Nc2nccs2)cc1)c1cc(-c2ccccc2)nc2ccccc12", "activity change, negative = cytotoxicity": "-19.1%"},
      {"smiles": "Cc1nc(CN(C)c2ncnc3ccc(-c4ccc5c(c4)OCO5)cc23)cs1", "Potency": "16.4 µM (active)"},
      {"smiles": "CN(c1ccc(NC(=O)Nc2ccc(OC(F)(F)F)cc2)cc1)c1ccnc(Nc2cccc(S(N)(=O)=O)c2)n1", "Potency": "18.4 µM (active)"},
      {"smiles": "CC(C)=CCC/C(C)=C/CC/C(C)=C/CSc1ccccc1C(=O)O", "outcome": "inactive"},
      {"smiles": "COc1cc(/C=C(\\C#N)C(N)=O)cc(CSc2nc3ccccc3s2)c1O", "activity change, negative = cytotoxicity": "-4.84%"},
      {"smiles": "COc1cc(OC)c2ccc(=O)oc2c1", "activity change, negative = cytotoxicity": "-0.13% [at 93.4 µM]"},
      {"smiles": "Clc1ccc2ncc(-c3cccc(NC4CCNCC4)n3)n2c1", "Potency": "3.66 µM (active)"},
      {"smiles": "O=C(O)c1ccc2c3c1cccc3c(=O)n1c3ccccc3nc21", "activity change, negative = cytotoxicity": "0.132%"},
      {"smiles": "Nc1ccn([C@H]2O[C@@H](CO)[C@H](O)[C@H]2O)c(=O)n1", "Potency": "3.66 µM (active)"},
      {"smiles": "Cc1cn(C2OC(CO)C(O)C2F)c(=O)[nH]c1=O", "note": "(stereo not given)", "activity change, negative = cytotoxicity": "0.0914%"},
      {"smiles": "Cc1cncc2cccc(S(=O)(=O)N3CCCNC[C@@H]3C)c12", "Potency": "6.51 µM (active)"},
      {"smiles": "c1ccc(-c2[nH]ncc2-c2ccnc3ccccc23)nc1", "activity change, negative = cytotoxicity": "0.623%"},
      {"smiles": "O=S(=O)(/N=C/c1c(O)ccc2ccccc12)c1cccs1", "activity change, negative = cytotoxicity": "-0.802%"},
      {"smiles": "COc1cc2ncnc(Nc3ccc(NC(=O)c4ccccc4)cc3)c2cc1OC", "Potency": "20.6 µM (active)"},
      {"smiles": "Cc1[nH]c(/C=C2\\C(=O)Nc3ccc(F)cc32)c(C)c1C(=O)NC[C@H](O)CN1CCOCC1", "Potency": "14.6 µM (active)"},
      {"smiles": "Cc1cn([C@H]2C[C@H](O)[C@@H](CO)O2)c(=O)nc1N", "activity change, negative = cytotoxicity": "-2.62%"},
      {"smiles": "Cc1ccc(NS(=O)(=O)c2cc3c(cc2F)NC(=O)CC3)cc1Cl", "activity change, negative = cytotoxicity": "-6.68%"},
      {"smiles": "CC1CN(CC(=O)Nc2ccc3c(c2)Cc2cccc(-c4cc(=O)cc(N5CCOCC5)o4)c2S3)CC(C)O1", "note": "(stereo not given)", "activity change, negative = cytotoxicity": "-16.6%"},
      {"smiles": "COc1ccccc1-c1cc(Nc2cccc(CS(N)(=O)=O)c2)ncn1", "Potency": "11.6 µM (active)"},
      {"smiles": "CN1CCC(c2c(O)cc(O)c3c(=O)cc(-c4ccccc4Cl)oc23)C(O)C1", "note": "(stereo not given)", "Potency": "0.231 µM (active)"},
      {"smiles": "CCCn1cnc2c(NCc3ccc(C)s3)nc(N[C@H](CC)CO)nc21", "activity change, negative = cytotoxicity": "0.79%"},
      {"smiles": "Nc1ncnc2c1c(I)cn2C1OC(CO)C(O)C1O", "note": "(stereo not given)", "Potency": "3.26 µM (active)"},
      {"smiles": "COc1ccc(-c2oc3ncnc(N)c3c2-c2ccc(NC(=O)Nc3cc(C(F)(F)F)ccc3F)cc2)cc1", "Potency": "4.61 µM (active)"},
      {"smiles": "C[C@]1(C(=O)Nc2ccc(F)nc2)CCCN1c1nc(Nc2cc(C3CC3)[nH]n2)c2cccn2n1", "Potency": "2.06 µM (active)"},
      {"smiles": "OCCn1cc(-c2ccc3c(c2)CC/C3=N\\O)c(-c2ccncc2)n1", "activity change, negative = cytotoxicity": "-0.411%"},
      {"smiles": "CC(=O)[C@H]1CCC2C3CCC4=CC(=O)CC[C@]4(C)C3[C@H](O)C[C@@]21C", "note": "(stereo not given in full)", "activity change, negative = cytotoxicity": "-4.12%"},
      {"smiles": "C=C(C)[C@@H]1CCC2=CC(=O)C[C@@H](C)[C@]2(C)C1", "activity change, negative = cytotoxicity": "0.559% [at 93.4 µM]"},
      {"smiles": "C=CC(=O)Nc1cccc(C)c1Nc1ncc2cc(-c3c(Cl)c(OC)cc(OC)c3Cl)ccc2n1", "Potency": "14.6 µM (active)"},
      {"smiles": "CCOc1cccc2c1OC(c1ccc(F)cc1)C([N+](=O)[O-])=C2", "note": "(stereo not given)", "Potency": "8.2 µM (active)"},
      {"smiles": "Cc1ccc(Nc2ncc3c(n2)N(C)C(=O)N(c2cc(NC(=O)c4cccc(C(F)(F)F)c4)ccc2C)C3)cn1", "activity change, negative = cytotoxicity": "-41.2%"},
      {"smiles": "CC(CCc1ccccn1)(CCc1ccccn1)C(=O)c1ccccc1", "activity change, negative = cytotoxicity": "0.821%"},
      {"smiles": "COC(=O)[C@]12CCC(C)(C)C[C@@H]1[C@@H]1C(=O)C=C3[C@]4(C)C=C(C#N)C(=O)C(C)(C)[C@@H]4CC[C@@]3(C)[C@]1(C)CC2", "Potency": "1.46 µM (active)"},
      {"smiles": "O=C1O[C@H](C(O)CO)C(=O)C1=O", "note": "(stereo not given in full)", "outcome": "inactive"},
      {"smiles": "COC(=O)c1ccc(=O)c2nc3/c(=C/O)c(O)cc(=O)c3[nH]c12", "outcome": "inactive"},
      {"smiles": "Cc1ccc(OCCSc2ncccn2)c(Br)c1", "outcome": "inactive"},
      {"smiles": "NC(=O)c1ncn(C2O[C@H](CO)[C@@H](O)[C@H]2O)c1N", "note": "(stereo not given in full)", "activity change, negative = cytotoxicity": "-1.08%"},
      {"smiles": "O=C1NCCSc2c1sc1ccc(O)cc21", "Potency": "6.51 µM (active)"},
      {"smiles": "COc1cc2ncnc(Sc3nnc(C)s3)c2cc1OC", "Potency": "18.4 µM (active)"},
      {"smiles": "N#Cc1cccc(CN2CCC(N(Cc3cccnc3)C(=O)Nc3ccccc3-c3ccccc3)CC2)c1", "activity change, negative = cytotoxicity": "-16.1%"},
      {"smiles": "Cc1cc(F)c(Nc2ncnc3cc(OCc4ccccc4)ccc23)cc1O", "activity change, negative = cytotoxicity": "-8.22%"}
    ]}
  ]
}
